From PubChem BioAssay
Shiga inhibitor = A qHTS for Small Molecule Inhibitors of Shiga Toxin. Vero cells, Shiga toxin protein synthesis inhibition reporter. inhibition, % at 38.7 µM. 9.2% of 290,000 active. AID 2315, 2010; in the data active means inhibition mostly above about 28%, no sharp cut-off; inactive means mostly below about 43%; further: 0% is about no effect
Pf growth 96h = Primary qHTS for delayed death inhibitors of the malarial parasite plastid, 96 hour incubation. P. falciparum luciferase reporter growth, 96 h. Potency, µM (titrated, usually from 28.7 µM), for the others: at the highest dose activity change, negative = inhibition, usual class: inhibitors. 6.9% of 320,000 active; further: potency means the concentration at half of the fitted maximal effect; on the % scale 0 is the no-effect control and ±100 the full control effect
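Readout is luminescence from an integrated firefly luciferase in P. falciparum. Red cells, 2% hematocrit and 0.05% parasitemia final, were cultured with compound through two parasite generations (96 hours) at 37 C, 5% CO2.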
NS1 function inh = qHTS Assay for Inhibitors of Influenza NS1 Protein Function; Potency, µM (series often up to 46.1 µM), for inactives: top-dose activity, positive = more growth; 0.4% of 270,000 active; AID 2326, 2010; calls by dose curve; further: potency means the concentration at half of the fitted maximal effect; actives are rising curves; nearly all actives have a fitted effect of over 50% in size
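OD600 was taken as the measure of yeast growth restored by compound in an NS1-expressing S. cerevisiae strain. Cells had been washed out of glucose medium and diluted 1:100 into galactose -URA medium, pH 6.0.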
SARS PLpro yeast-1 = qHTS of Yeast-based Assay for SARS-CoV PLP | 0.19% of 330,000 active | S. cerevisiae expressing SARS-CoV PLpro, growth rescue | Potency, µM (highest dose often 32.9 µM), for inactives: at the top dose activity, positive = growth rescue, actives largely listed as activators; calls by dose curve; further: potency means the concentration at half of the fitted maximal effect; 0% is about no effect; nearly all actives have a fitted effect of over 55% in size
Pf growth 48h = Primary qHTS for delayed death inhibitors of the malarial parasite plastid, 48 hour incubation | P. falciparum luciferase growth in erythrocytes, 48 h | Potency, µM (series often up to 28.7 µM), without a hit: top-dose activity change, negative = inhibition, actives largely listed as inhibitors | 5.9% of 310,000 active | AID 504832, 2011; further: potency means the concentration at half of the fitted maximal effect; on the % scale 0 is the no-effect control and ±100 the full control effect
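Compounds are pin-transferred into medium, infected erythrocytes (2% hematocrit, 0.1% parasitemia final) are added, and plates sit one parasite generation at 37 C in 5% CO2. Detection reagent is then added and luminescence measured.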
Cycloheximide cs = Cycloheximide Counterscreen for Small Molecule Inhibitors of Shiga Toxin; cell reporter, cycloheximide protein synthesis inhibition counterscreen; max response, %; 12% of 300,000 active; in the data active means max response mostly above about 13%, no sharp cut-off; inactive means mostly below about 14%; further: read at 38.3 µM for the half of the compounds with a filed dose; 0% is about no effect
SARS PLpro yeast-2 = qHTS of Yeast-based Assay for SARS-CoV PLP: Hit Validation. shares compounds with SARS PLpro yeast-1. yeast expressing SARS-CoV PLpro, growth phenotype rescue. calls only. 19% of 1,000 active. AID 652038, 2013; call rule not given here
* marks the source's active call; other numbers are inactive results; i = inactive; ? = inconclusive; · = no result shown; + = active, no number; [ ] = another dose, or the depositor's remark. This is a sample that favours compounds with a hit; in the whole collection about 21% have one here. Unless noted, the call rests on the fitted dose curve; in most records, active means well fitted inhibition curve with a large enough effect; inconclusive means small, poorly fitted or top-dose-only effect, or another doubt; inactive means no such curve, though single readings can be large or run the other way.

SMILES	Shiga inhibitor	Pf growth 96h	NS1 function inh	SARS PLpro yeast-1	Pf growth 48h	Cycloheximide cs	SARS PLpro yeast-2
Cc1ccc(-n2c(O)c(/C=N/NC(=O)C3COc4ccccc4O3)c3ccccc3c2=O)cc1 (stereo not drawn)	-2	22%	?	?	-2%	-3	?
O=[N+]([O-])c1ccc(Oc2cccc3cccnc23)c([N+](=O)[O-])c1	-8	13µM*	-18%	·	10µM*	-2	i
Cc1ccnc2nc(C(=O)OCC(=O)Nc3ccc4c(c3)OCCO4)nn12	·	·	·	?	·	·	i
FC(F)(F)c1ccccc1CN1CCN(Cc2ccccc2)CC1	12	35%	-36%	-1%	·	-5	·
CCc1c(C(C)S(=O)(=O)c2ccccc2)[nH]c(=O)n1CC (stereo not drawn)	23	-2%	·	1%	4%	-2	·
CCN1C(=O)[C@H]2[C@@H](c3ccc(-c4ccc(OC)cc4)c(OC)c3)N[C@@](CC(C)C)(C(=O)OC)[C@H]2C1=O	·	·	·	0%	·	·	·
CN(CC(=O)Nc1ccc(Cl)c(C(F)(F)F)c1)C(=O)/C=C/c1cccs1	·	?	·	?	?	·	i
COc1ccccc1-n1nc(C(=O)O)c2ccccc2c1=O	-3	?	6%	-2%	1%	-2	·
CCCCCCO	·	33%	·	11µM*	35%	·	i
O=C(CSc1ncn(-c2ccccc2)n1)Nc1nncs1	-9	33%[1.15 µM]	-6%	1%	14%	-1	·
O=C(Cn1nnc(-c2ccccc2F)n1)NCc1ccco1	29	8%	-4%	0%	46%	12	·
O=c1[nH]c2cc(Cl)ccc2c(O)c1-c1ccc(Oc2ccccc2)cc1	·	·	-9%	·	·	·	·
Cc1ccc(N2CC(C(=O)OCC(=O)Nc3ccccc3C)CC2=O)cc1 (stereo not drawn)	·	-5%	·	?	16%	·	?
CCCCCCc1c(O)c2ccccc2[nH]c1=O	19	?	-2%	-1%	-5%	-2	·
COc1ccc(NC(=O)Nc2ccon2)c(OC)c1	26	-2%	2%	-1%	37%	7	·
NC(=S)N/N=C/c1ccc2c(c1)OCCO2	32	-7%	·	14µM*	113%	28*	+
Cc1nnc(-c2cnn(-c3ccccc3)c2N)n1Cc1ccccc1	3	81%	7%	-5%	2%	7	·
CCc1nccn1CCC(=O)N1CCCC(Nc2ccc(C(C)C)cc2)C1 (stereo not drawn)	-30	3%	-3%	·	-13%	0	i
Cc1ccc(OS(=O)(=O)c2cn(C)c(=O)n(C)c2=O)cc1C	25	0%	1%	-1%	15%	8	·
O=C(CN1C(=O)NC2(CCCC2)C1=O)N1CCN(S(=O)(=O)c2cccc(F)c2)CC1	-27	20%	-3%	·	3%	1	i
CC(=O)c1cccc(NC(=O)COC(=O)c2ccc3c(c2)OCO3)c1	·	10%	·	-2%	24%	·	·
CNC(=O)Oc1cccc(-c2cn3cc(OC(=O)NC)ccc3n2)c1	+	?	-38%	11µM*	-77%	37*	+
O=C(N/N=C/c1c(O)n(-c2ccccc2Cl)c(=O)c2ccccc12)C1COc2ccccc2O1 (stereo not drawn)	-7	?	3.5µM*	11µM*	4%	2	+
CN(C)Cc1cc(C(C)(C)c2cc(CN(C)C)c(O)c(CN(C)C)c2)cc(CN(C)C)c1O	-1	·	3%	13µM*	4.1µM*	1	i
CCCCn1nnnc1NCc1cccc(OC)c1OC	-17	?	1%	1%	18%	-3	·
SMILES	Shiga inhibitor	Pf growth 96h	NS1 function inh	SARS PLpro yeast-1	Pf growth 48h	Cycloheximide cs	SARS PLpro yeast-2
Cc1cc([N+](=O)[O-])ccc1NC(=O)CCC(=O)N1CCCC1	-5	?	2%	5%	-12%	-1	·
Nc1c(Cl)ncnc1N/N=C/c1ccc2ccccc2n1	121*	3.7µM*	-50%	·	?	69*	i
COc1ccc(C)cc1NC(=O)CSc1nnc(COc2ccc(C)cc2)n1Cc1ccco1	19	?	-96%	8%	?	4	·
COc1ccccc1CNC(=O)c1ccc2c(=O)n3c(nc2c1)CCCCC3	-9	59%	1%	-2%	-15%	9	·
Cc1cc(C)n(C(=O)CNC(=O)c2cccs2)n1	-8	·	-7%	-11%	11%	-5	·
Cc1cnc(C(=O)OCc2csc(CC(=O)Nc3ccccc3C)n2)cn1	-15	-18%	13%	0%	?	2	·
S=C1CCC(c2ccc(Br)cc2)=NN1c1ccccc1	-8	21%	0%	2%	?	-1	·
CCCOc1ccc(/C=N/Nc2cc(N3CCOCC3)ncn2)c(O)c1	-3	-6%	-25%	5µM*	2.1µM*	-1	+
COc1cccc(CN2CC(C(=O)NCCSc3nnnn3C)CCC2=O)c1 (stereo not drawn)	-11	21%	7%	7%	1%	-1	·
NC(=S)N/N=C/c1ccccc1	-13	?	3%	2.5µM*	8%	-5	+
Cc1[nH]n(-c2ccccc2)c(=O)c1/C=N\NC(=O)C1COc2ccccc2O1 (stereo not drawn)	-8	?	-10%	10µM*	?	24	i
Cc1c(NC(=O)COc2ncnc3c(Cl)cc(Cl)cc23)c(=O)n(-c2ccccc2)n1C	20	8%	-5%	?	3%	-2	i
C/C(=N\NC(=O)CN1CCN(S(=O)(=O)c2ccc(C)cc2)CC1)c1cccnc1	12	18%	-5%	3.2µM*	6%	-3	i
CC(C)(C)c1cc(C(=O)N/N=C/c2ccccc2O)n(-c2ccccc2)n1	-13	?	7%	14µM*	?	-6	i
CC(=O)N[C@H](Cc1ccc(O)cc1)C(=O)O	·	·	4%	·	·	·	·
Cc1cccn2c(=O)c3cc(C(=O)N4CCc5ccccc54)n(C)c3nc12	·	·	-8%	·	·	·	·
Cc1cc(C)nc(SCc2nnc(SCC(=O)Nc3nccs3)n2Cc2ccco2)n1	-6	-18%	-3%	1%	-24%	-3	·
CC(=O)O[C@@]12CO[C@@H]1C[C@@H](O)[C@@]1(C)C(=O)[C@H](O)C3=C(C)[C@@H](OC(=O)[C@H](O)[C@@H](NC(=O)c4ccccc4)c4ccccc4)C[C@@](O)([C@@H](OC(=O)c4ccccc4)C12)C3(C)C (stereo partly drawn)	-5	0.046µM*	-10%	?	?	-3	?
CCCCC(=O)NNC(=S)NC(=O)CCC	-2	?	-2%[9.22 µM]	16µM*	-24%	13	i
O=C(O)c1cc([N+](=O)[O-])c(N2CCCC2)c([N+](=O)[O-])c1	16	12%	17%	15%	9%	3	·
CSc1nc(NCCOCCO)c2sc3nc(-c4ccco4)c4c(c3c2n1)CCC4	21	·	?	1%	-29%	-1	·
